FBW7 act = FBW7 E3 ligase activators, primary screen, biochemical, AlphaScreen, human | F-box/WD repeat-containing protein 7 (Homo sapiens), Q969H0 | AlphaScreen FBW7–phospho-cyclin E peptide binding, activator screen | normalized activity (activation), % at 26.1 µM | actives 0.13% (n = 650,000); in the data active = normalized activity above about 1.9%;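 also: purified mutant Fbw7 with reduced substrate affinity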
Target sequence (Q969H0 whole entry, looked up): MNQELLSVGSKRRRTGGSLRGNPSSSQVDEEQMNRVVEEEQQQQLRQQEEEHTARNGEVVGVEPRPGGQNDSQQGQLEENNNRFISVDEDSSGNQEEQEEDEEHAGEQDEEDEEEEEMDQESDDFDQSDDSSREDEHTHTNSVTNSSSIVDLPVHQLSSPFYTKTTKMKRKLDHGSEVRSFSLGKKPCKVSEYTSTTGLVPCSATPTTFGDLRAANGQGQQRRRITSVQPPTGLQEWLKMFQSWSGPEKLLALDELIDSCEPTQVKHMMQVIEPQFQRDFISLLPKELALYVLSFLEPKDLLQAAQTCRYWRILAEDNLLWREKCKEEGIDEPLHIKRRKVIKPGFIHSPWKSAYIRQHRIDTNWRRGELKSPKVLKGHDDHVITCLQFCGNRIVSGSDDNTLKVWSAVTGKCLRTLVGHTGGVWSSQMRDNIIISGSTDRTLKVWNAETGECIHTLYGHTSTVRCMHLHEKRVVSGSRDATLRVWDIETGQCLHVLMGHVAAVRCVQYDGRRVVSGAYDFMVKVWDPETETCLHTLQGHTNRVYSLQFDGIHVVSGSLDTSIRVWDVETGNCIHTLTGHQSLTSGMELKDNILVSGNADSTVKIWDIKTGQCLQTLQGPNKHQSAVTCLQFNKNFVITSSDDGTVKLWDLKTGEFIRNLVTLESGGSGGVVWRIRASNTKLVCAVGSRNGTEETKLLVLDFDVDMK
MITF inh = MITF inhibitors, primary screen, biochemical, AlphaScreen, human | AlphaScreen MITF homodimerization, bead proximity signal | inhibition, % at 2.6 µM | actives 0.91% (n = 650,000) | Microphthalmia-associated transcription factor (Homo sapiens), O75030; in the data active = inhibition above about 50%
GPR151 activ = activators of human GPR151, primary screen, cell-based, PathHunter beta-arrestin, luminescence; activation, % at 11.2 µM; PathHunter beta-arrestin GPR151 cells; actives 1% (n = 650,000); G-protein coupled receptor 151 (Homo sapiens), Q8TDV0; in the data active = activation above about 4.9%
TEAD-YAP block = TEAD-YAP interaction inhibition, primary screen, TEAD-YAP interaction inhibitor project, luminescence, HEK-TIYL cells | inhibition, % at 9.12 µM | AID 1259422, 2018 | actives 1.4% (n = 640,000) | TEAD-Gal4/YAP UAS-luciferase luminescence; in the data active = inhibition above about 32%
Each line names hits and unclear results; the compound was inactive in the other large screens. Shown are actives, neighbours in structure and some others; about 3.4% of the full set was active somewhere.

O=C(NCCN1CCNCC1)c1cc(C2COc3ccccc3O2)nc2ccc(-c3cn[nH]c3)cc12 (configuration not stated)	none
Cc1cc(C)n(C(=O)/C=C/c2ccccc2)n1	none
CN(C)C(=O)C(=O)Nc1ccc(Cl)c(C(=O)N2CCC(Oc3ccc(F)cc3)CC2)c1	TEAD-YAP block 47
Brc1cccc(-c2nc3ccccc3[nH]2)c1	FBW7 act 1.9
Cc1cccc(C(=O)Nc2sc3c(c2C(N)=O)CCCC3)c1	TEAD-YAP block 51.5
Cc1ccc2nc(-c3ccc(Cl)c(NC(=S)NC(=O)c4cc5ccccc5o4)c3)oc2c1	none
Cc1ccc2nc(-c3cc(N)cc(N)c3)oc2c1	TEAD-YAP block 55.6
COc1ccc(/C=C/c2cc(C(=O)O)c3ccccc3n2)cc1	TEAD-YAP block 60
Cc1cc2nc(-c3ccc(C)c(N)c3)oc2cc1C	TEAD-YAP block 35.7
O=C(CC(Nc1ccc(F)cc1)C(=O)O)c1ccccc1 (configuration not stated)	none
Cc1cc2nc(C3CCCN3C(=O)C3CC(O)CN3Cc3ccccc3)[nH]c2cc1C (configuration not stated)	none
COc1cccc(S(=O)(=O)NCc2ccccn2)c1	none
Cc1nc(C)n(-c2ccc(Nc3nccc(-c4ccccc4-c4ccccc4)n3)cc2)n1	none
CC(=O)NCc1nnc2n1CCN(CC1CCCCC1)CC2	none
CSc1ccccc1C(=O)Nc1nc2nc(C)cc(C)c2s1	FBW7 act 8.8
CC(=O)c1ccc(Nc2ccc(-c3ccccc3F)nn2)cc1	TEAD-YAP block 57.1
N#CC(Cl)CNS(=O)(=O)c1ccc(Cl)cc1 (configuration not stated)	TEAD-YAP block 47.0
CC(C)COc1ccc(C(=O)NCCC(=O)O)cc1	none
COCCNc1c(-c2ccc(C)cc2)c(=O)c1=O	none
CC1=NOC(=O)/C1=C/c1ccc(O)cc1O	MITF inh 52.9
CCc1ccc(-c2cn3ccccc3n2)cc1	TEAD-YAP block 69
O=C(Nc1nc(-c2cc(Cl)sc2Cl)cs1)c1ccc([N+](=O)[O-])s1	TEAD-YAP block 67
COC(=O)c1ccccc1NC(=O)c1ccc(Br)cc1	none
Cc1cccc(NC(=O)CSc2c(C(C)C)cnc3c2c(=O)n(C)c(=O)n3C)c1	none
Cc1nc(N2CCCCCC2)c2sc(=S)n(C)c2n1	none
COc1ccc(-c2nccc(Nc3cc(OC)c(OC)c(OC)c3)n2)cc1	TEAD-YAP block 60.4
Cc1nc2ccc(NC(=O)c3ccc(S(=O)(=O)N(C)C)cc3)cc2c(=O)n1-c1ccc(Cl)cc1	TEAD-YAP block 38
COc1ccc(NS(=O)(=O)c2c(C)cc(C)cc2C)cc1OC	TEAD-YAP block 45
Nc1ccc(-c2nc3ccc(O)cc3[nH]2)cc1	TEAD-YAP block 77.4
CC(C)n1cnc2c(NCc3ccccc3)nc(-c3csc4ccccc34)nc21	none
O=C(Cn1c2ccccc2c(=O)c2ccccc21)NCc1ccc(F)cc1	none
COc1ccc(N/C=C/C(=O)c2ccccc2)cc1	TEAD-YAP block 84
COc1ccc(C(=O)Nc2c3c(nn2-c2ccccc2C)CS(=O)C3)c(OC)c1 (configuration not stated)	none
c1ccc(-c2cnn(-c3ccnc(Nc4ccc(N5CCOCC5)cc4)c3)c2)cc1	TEAD-YAP block 45.1
COc1ccccc1NC(=O)Cn1cc(C(C)=O)c2ccccc21	TEAD-YAP block 37.0
CC(C)n1cnc2c(NCc3nc4ccccc4[nH]3)nc(-c3ccc(C(N)=O)cc3)nc21	TEAD-YAP block 77
O=C(c1ccc(-c2nc3ccccc3s2)s1)N1CCCC1	TEAD-YAP block 89
CC1Cc2cc(S(=O)(=O)CCC(=O)Nc3cccc(F)c3)ccc2N1C(=O)C1CC1 (configuration not stated)	none
O=[N+]([O-])c1cccc(/C=C/c2ncc3ccccn23)c1	none
CC(=O)N1CCN(Cc2ccc3c(c2)CN(Cc2ccc(Cl)cc2)CCO3)CC1	TEAD-YAP block 47.2
CCOc1ccccc1N1CCN(c2nnnn2-c2ccccc2)CC1	TEAD-YAP block 42
Nc1ncnc(N2CCc3ccccc32)c1[N+](=O)[O-]	TEAD-YAP block 36
C=CCn1c(C)cc(C(=O)COc2ccc(C)nc2[N+](=O)[O-])c1C	none
O=c1[nH]c2nonc2nc1Nc1ccc(Cl)cc1	none
COc1ccc(C2CC(C(F)(F)F)n3nc(C(=O)N4CCCCC4)cc3N2)cc1OC (configuration not stated)	TEAD-YAP block 38
COc1cc(CN2CCN(C/C=C/c3ccccc3)CC2)c([N+](=O)[O-])cc1OC	none
COc1cccc(NC(=O)Cn2cc(C(C)=O)c3ccccc32)c1	TEAD-YAP block 48.2
CC(c1ccccc1)n1cc(C(=O)c2cc(Br)ccc2O)cc(C#N)c1=O (configuration not stated)	none
CNc1cc(-c2cnn(C)c2)nc(Nc2ccc(-n3nc(C)nc3C)cc2)n1	none
CS(=O)(=O)Nc1cccc(-c2cnc3ccc(NCCCO)nn23)c1	TEAD-YAP block 58
CCOC(=O)COc1ccc2c(C)c(-c3ccccc3)c(=O)oc2c1	none
Cc1cc2nc(-c3cccc(N)c3)oc2cc1C	TEAD-YAP block 34.9
Cc1cccc(OCC(=O)N(CCn2cccn2)c2nc3c(F)cccc3s2)c1	TEAD-YAP block 43
COc1ccc2cnn(-c3nc4ccccc4[nH]3)c(=O)c2c1OC	TEAD-YAP block 43
COc1ccc(-c2nc(NCCO)c3ncn(-c4ccccc4)c3n2)cc1	TEAD-YAP block 61
CC(C)n1cnc2c(Nc3ccc4c(c3)OCO4)nc(Nc3nccc4ccccc34)nc21	TEAD-YAP block 36
C=CC[n+]1c(Nc2ccc(NC(C)=O)cc2)sc(C)c1-c1ccccc1	TEAD-YAP block 33
C=CCc1ccc(OCCNC2CCCC2)c(OC)c1	none
CC(=O)NC(=S)NNC(=O)c1ccccc1OCc1ccccc1	TEAD-YAP block 63
COc1cccc(/C=N/Nc2ccc(S(=O)(=O)O)cc2)c1O	none
COc1cc(C(=O)Nc2ccccc2-c2nc3ccccc3s2)cc(OC)c1OC	TEAD-YAP block 53
CC1=C(C(=O)Nc2ccc(Br)cc2)C(c2ccc(O)cc2)NC(=O)N1 (configuration not stated)	FBW7 act 2.8
CCOc1ccc2[nH]c(=O)c(CN(Cc3cccs3)C(=O)CC)cc2c1	TEAD-YAP block 33
